Compound activity (PubChem)
Most compounds without a hit are left out; they make up all but 1.6% or so of the library.
KCNQ2 pot: enhances the rat KCNQ2 potassium channel | O88943 | CHO-K1 KCNQ2, FluxOR thallium flux fluorescence; stronger effect = higher value | B-score at 10 µM | 310,000 tested, 0.54% active | AID 2239;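 active = fluorescence ratio B-score at least 3 SD of library B-scores, with initial fluorescence B-score within 3 of them, cut at about 5.3 in these data; same plate scores as AID 2156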;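 also: B-score of peak minus minimum over baseline fluorescence ratio after K+ and Tl+ stimulus; positive B-score means potentiation of KCNQ2 with more thallium influx and brighter signal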
Target sequence (O88943 whole entry, looked up): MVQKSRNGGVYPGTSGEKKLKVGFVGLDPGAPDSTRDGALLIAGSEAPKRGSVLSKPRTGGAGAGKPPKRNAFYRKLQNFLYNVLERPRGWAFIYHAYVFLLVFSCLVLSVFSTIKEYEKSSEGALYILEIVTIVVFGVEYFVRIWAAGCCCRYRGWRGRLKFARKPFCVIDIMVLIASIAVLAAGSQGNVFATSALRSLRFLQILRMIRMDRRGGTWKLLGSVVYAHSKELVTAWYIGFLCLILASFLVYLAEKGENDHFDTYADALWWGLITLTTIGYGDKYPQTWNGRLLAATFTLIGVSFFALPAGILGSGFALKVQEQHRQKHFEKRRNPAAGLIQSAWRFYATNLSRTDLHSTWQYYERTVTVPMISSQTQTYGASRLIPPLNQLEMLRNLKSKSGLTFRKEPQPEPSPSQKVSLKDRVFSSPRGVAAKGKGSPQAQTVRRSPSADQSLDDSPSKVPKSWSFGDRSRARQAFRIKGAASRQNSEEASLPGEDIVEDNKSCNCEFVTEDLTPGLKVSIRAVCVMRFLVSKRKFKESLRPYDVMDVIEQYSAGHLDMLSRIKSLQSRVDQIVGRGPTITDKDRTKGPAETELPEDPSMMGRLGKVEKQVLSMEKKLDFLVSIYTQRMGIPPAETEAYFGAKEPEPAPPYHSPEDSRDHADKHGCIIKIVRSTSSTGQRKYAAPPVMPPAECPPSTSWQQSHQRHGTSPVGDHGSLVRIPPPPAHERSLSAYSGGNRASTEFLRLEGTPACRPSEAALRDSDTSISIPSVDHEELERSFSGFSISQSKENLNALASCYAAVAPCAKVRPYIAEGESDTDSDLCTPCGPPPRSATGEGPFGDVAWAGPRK
KCNQ2 inh: KCNQ2 (rat) channel inhibition | CHO-K1 KCNQ2, FluxOR thallium flux, 20 min; stronger effect = lower value | B-score at 10 µM | 310,000 tested, 1.1% active | AID 2156;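 active = fluorescence ratio B-score at most minus 3 library SDs, with starting brightness B-score within 2 library SDs, cut at about -5.5 in these data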
Numbers stand for hits; 0 = inactive; - = no result shown.

SMILES	KCNQ2 pot	KCNQ2 inh
O=C(c1cccc(-c2nnc(-c3ccccc3)o2)c1)N1CCCCCC1	0	-5.8
CN(C(=O)c1cc2c(s1)-c1ccccc1S(=O)(=O)C2)c1ccccc1	-	0
Cc1cc(C(=O)Nc2ccccc2C)c2ccccc2n1	-	0
O=C(CSCc1c(F)cccc1Cl)Nc1ccccc1C(=O)N1CCOCC1	0	0
COc1ccc(S(=O)(=O)N2CCCC(C(=O)NCc3cccnc3)C2)cc1OC (stereo not drawn)	0	0
Cc1ccc2[nH]c(C(=O)N3CCN(C(c4ccccc4)c4ccccc4)CC3)cc2c1	0	-5.8
Cc1ccccc1C(=O)Nc1ccc(C(=O)N/N=C/c2ccc(O)c(Br)c2)cc1	-	0
O=C(Nc1ccccn1)c1cc(-c2cccc(Cl)c2)nc2ccccc12	0	-5.6
O=C(Nc1ccccc1N1CCCCC1)C1CCN(S(=O)(=O)c2cccc(C(F)(F)F)c2)CC1	0	-6.9
Cc1ccc(COCC(CC(C)C)N2CCN(C(=O)c3cccc(C(F)(F)F)c3)CCC2=O)cc1 (stereo not drawn)	-	0
Cc1nc2c(c(=O)n1CCC(C)C)c1nc3ccccc3nc1n2Cc1ccc2c(c1)OCO2	0	-6.3
Cc1ccc2c(c1)N(C(=O)CCC(=O)NC1CCCCCC1)CC(C)O2 (stereo not drawn)	-	0
CCCN(CC1CC1)C(=O)COc1ccccc1C(=O)NCc1ccccc1	0	-7.7
Cc1ccc(S(=O)(=O)CCC(=O)OCc2nc(N)nc(Nc3ccccc3C)n2)cc1	0	0
O=C(CSc1nc2ccccc2s1)N1c2ccccc2Sc2ccc(C(F)(F)F)cc21	0	-6.5
CCOC(=O)C1CCN(c2c(C(=O)c3ccccc3)cnc3ccc(CC)cc23)CC1	0	-7.23
O=C(NCc1n[nH]c(=S)n1-c1cccc(Cl)c1)c1ccc(S(=O)(=O)N2CCCCC2)cc1	-	0
Cc1c(C(=O)NN2CCCCC2)nn(-c2ccc(Cl)cc2Cl)c1-c1ccc(I)cc1	0	-9.92
O=C(NNC(=O)c1cc(-c2ccncc2)nc2ccccc12)Nc1ccc(F)cc1	0	0
CCc1nnc(NC=C2C(=O)OC(C)(C)OC2=O)s1	-	0
Cc1cc(C)n(C(=O)c2ccc([N+](=O)[O-])cc2Cl)n1	-	0
Cc1ccccc1COC[C@H](CC(C)C)N1CCN(C(=O)c2cccc(C(F)(F)F)c2)CCC1=O	0	-6.9
CCOC(=O)c1ccccc1NC(=O)CSc1nnc(COc2ccccc2)n1CC	0	-6.4
CCCCSCCCNC(=O)Nc1ccc(CC)cc1	5.6	0
O=C(c1cc([N+](=O)[O-])ccc1Cl)N1CCN(c2ccc([N+](=O)[O-])cc2)CC1	0	-6.87
SMILES	KCNQ2 pot	KCNQ2 inh
O=c1cc(N2CCCCC2)c(-c2ccccc2)nn1Cc1ccccc1Cl	-	0
O=C(O)CC(c1ccc(Br)cc1)N1Cc2ccccc2C1=O (stereo not drawn)	0	0
O=C(CCc1ccccc1)NC1CCSC1=O (stereo not drawn)	0	0
CC(C)(C)n1nc2c(c1NC(=O)Cc1cccs1)CSC2	9.5	0
CC(C)CC(C(=O)N1CCc2ccccc2C1)N1C(=O)c2ccccc2C1=O (stereo not drawn)	0	-6.5
O=C(O)COc1ccc(C(NC(=O)c2c(F)cccc2F)NC(=O)c2c(F)cccc2F)cc1	-	0
COc1ccc(/C=C2\CCCC3C2=NN(C(=O)CSc2ncn[nH]2)C3c2ccc(OC)cc2)cc1 (stereo not drawn)	-	0
O=C(COc1ccc(C(=O)O)cc1)Nc1cccc(C(F)(F)F)c1	0	0
O=C(Nc1ccc([N+](=O)[O-])cn1)c1cc(-c2cccc(Cl)c2)nc2ccccc12	0	-5.6
COc1ccc(Cl)cc1S(=O)(=O)NCc1ccncc1	-	0
Cc1cccc(NC(=O)CN2NS(=O)(=O)c3ccccc3C2=O)c1	0	0
CCOC(=O)N1CCN(CC(=O)Nc2sc(CC)cc2C(=O)c2ccc(OC)cc2)CC1	0	-5.9
O=C(CSc1nnc(-c2c[nH]c3ccccc23)o1)N(Cc1ccccc1)c1ccc(F)cc1	-	0
COc1ccc(-n2c(-c3ccc(Cl)cc3)c[n+]3c2CCc2ccccc2-3)cc1	-	0
COc1ccc(S(=O)(=O)Nc2cc3c4c(oc3c3ccccc23)CC(C)(C)CC4=O)cc1	0	-6.5
Cc1ccc(C)c(C(C)NC(=O)c2ccc(Br)o2)c1 (stereo not drawn)	-	0
O=C(Nc1ccccc1)/C(=C/c1cccc(Br)c1)NC(=O)c1ccco1	0	0
CCOC(=O)CSC1=C(C#N)C(c2ccc3c(c2)OCO3)CC(=O)N1 (stereo not drawn)	0	0
Cc1cc(C)c(NC(=O)CN2CCN3CCCC3C2)c(C)c1 (stereo not drawn)	-	0
O=C(O)CC(NC(=O)CCC1CCCCC1)c1cc([N+](=O)[O-])ccc1Cl (stereo not drawn)	0	0
COc1ccc(C)cc1NC(=O)C(OC(=O)CNC(=O)c1ccc(Br)cc1)c1ccccc1 (stereo not drawn)	-	0
Cc1nn(C)cc1C(=O)Nc1cc(Oc2ccc(Cl)cc2)cc([N+](=O)[O-])c1	-	0
O=C1C2=C(CCCC2)C(=O)N1c1cccc(OCCBr)c1	7.8	0
COc1ccccc1-c1cc(C(F)(F)F)nc(N2CCCC2)n1	0	0
Cc1noc(C)c1COC(=O)CCCc1c[nH]c2ccccc12	-	0
SMILES	KCNQ2 pot	KCNQ2 inh
CCOC(=O)c1sc(NN=C(C(=O)OC)C(=O)OC)c(C(=O)OCC)c1C	5.69	0
C=CCc1cccc(/C=N/NC(=O)c2ccccc2OC)c1O	0	0
Cc1cccc(N(C(=O)Cc2cccs2)C(C(=O)NC2CCCC2)c2ccncc2)c1 (stereo not drawn)	-	0
Cc1ccn2c(NC(=O)C(C)(C)Oc3ccc(Cl)cc3)c(-c3cccs3)nc2c1	0	-6.36
Cn1c(=O)[nH]c(=O)c2c1nc([N+](=O)[O-])n2Cc1ccccc1	0	-6.2
CC1(C)CC(n2c(NCCO)nc3c(c2=O)C2(CCCC2)Cc2ccccc2-3)CCO1 (stereo not drawn)	-	0
O=C(OCC(=O)N(CCc1ccccc1)Cc1ccccc1)c1cc(S(=O)(=O)N2CCOCC2)ccc1F	-	0
O=C(N/N=C/c1ccccn1)c1cc(-c2ccc(Cl)cc2)nc2ccccc12	9.6	0
Cn1c(CN2CCN(c3ccc(Cl)cc3)CC2)nc2ccccc21	0	0
CCn1c(CNc2nc3ccccc3n2C(C)C)nc2ccccc21	0	-8.3
Cc1nn(C)cc1S(=O)(=O)NCc1ccc2c(c1)OCO2	0	0
O=C(NNC1=C(C(=O)C(F)(F)F)CCC1)c1ccccc1O	11	0
COc1ccc(/C=N/NC(=O)COc2ccccc2-c2ccccc2)cc1	-	0
NC(=O)c1cccnc1OCC(F)(F)F	0	0
CC(C)(C)n1nnnc1C(c1cccnc1)N(Cc1ccccc1)Cc1cccs1 (stereo not drawn)	-	0
Nn1c(SC/C=C/c2ccccc2)nnc1-c1ccco1	0	0
CCOC(=O)c1ccc(NCCc2ccc(OC)c(OC)c2)c(N)c1	-	0
CCC/C=C(\CCC)C(NC(=O)c1ccc(C(F)(F)F)cc1)c1ccccc1 (stereo not drawn)	0	-6.6
COc1cccc(C2c3[nH]c4ccccc4c3C[C@H]3C(=O)N(C4CC4)CC(=O)N23)c1 (stereo partly drawn)	-	0
CC1CCN(Cc2nnnn2CCCC(=O)N(C)C2CCOC2)CC1 (stereo not drawn)	0	0
COc1cc(-c2nc3ccccn3c2NCC2CCCO2)ccc1O (stereo not drawn)	0	0
